Compounds without any hit were thinned out: in the full panel of roughly 83,000, 20% have a hit.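 Negative percent growth values reflect cell death: -40 means 40% of the cells present at the start died, and -100 means all died.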 Active and inactive are the calls of the source. The calls were made as follows: active = growth percent below 10; inactive = the rest.
Columns and labels:
Experiment in all cases: NCI-60 one-dose screen, 48 h (100 = growth as untreated, 0 = no growth, -100 = all killed)
Details in all cases: 10 µM unless noted
SR leukemia = system: SR leukemia
RPMI-8226 leukemia = system: RPMI-8226 leukemia
OVCAR-8 ovarian = system: OVCAR-8 ovarian
OVCAR-5 ovarian = system: OVCAR-5 ovarian
OVCAR-4 ovarian = system: OVCAR-4 ovarian
SK-OV-3 ovarian = system: SK-OV-3 ovarian
IGROV1 ovarian = system: IGROV1 ovarian
OVCAR-3 ovarian = system: OVCAR-3 ovarian
HS 578T breast = system: HS 578T breast
NCI/ADR-RES ovarian = system: NCI/ADR-RES ovarian
T-47D breast = system: T-47D breast
BT-549 breast = system: BT-549 breast
MDA-MB-435 melanoma = system: MDA-MB-435 melanoma
SW-620 colon = system: SW-620 colon
MCF7 breast = system: MCF7 breast
HCT-116 colon = system: HCT-116 colon
HCC-2998 colon = system: HCC-2998 colon
KM12 colon = system: KM12 colon

Measured: growth

CN1CCN(CC#CCNC(=O)[C@]23CCC(C)(C)C[C@H]2C2=CC[C@@H]4[C@@]5(C)Cc6c([nH]c7ccccc67)C(C)(C)[C@@H]5CC[C@@]4(C)[C@]2(C)CC3)CC1
active: SR leukemia -2.18%
inactive: RPMI-8226 leukemia 53.2% | OVCAR-8 ovarian 77% | OVCAR-5 ovarian 98.9% | OVCAR-4 ovarian 77.8% | SK-OV-3 ovarian 87.1% | IGROV1 ovarian 81.3% | OVCAR-3 ovarian 72.2% | HS 578T breast 77.9% | NCI/ADR-RES ovarian 76.9% | T-47D breast 94.4% | BT-549 breast 101% | MDA-MB-435 melanoma 47.2% | SW-620 colon 46.8% | MCF7 breast 32.4% | HCT-116 colon 22.5% | HCC-2998 colon 80% | KM12 colon 52.3%

COc1ccc(C(=O)c2cc(C)c(OC)c(C)c2)c(OC)c1O
inactive: SR leukemia 18.8% | RPMI-8226 leukemia 25.9% | OVCAR-8 ovarian 11.3% | OVCAR-5 ovarian 46.9% | OVCAR-4 ovarian 41.1% | IGROV1 ovarian 25.9% | HS 578T breast 18.1% | T-47D breast 40.2% | SW-620 colon 22% | MCF7 breast 16.1% | HCC-2998 colon 16.8%
active: SK-OV-3 ovarian -10.5% | OVCAR-3 ovarian -15.8% | NCI/ADR-RES ovarian 1.87% | BT-549 breast 8.49% | MDA-MB-435 melanoma -40.3% | HCT-116 colon 1.83% | KM12 colon 7.53%

O=C(N/N=C/c1cccnc1)c1ccccc1Nc1cccc(C(F)(F)F)c1
inactive: RPMI-8226 leukemia 71.1% | OVCAR-8 ovarian 83.1% | OVCAR-5 ovarian 96.4% | OVCAR-4 ovarian 70.3% | SK-OV-3 ovarian 80.3% | IGROV1 ovarian 91.4% | OVCAR-3 ovarian 75.4% | HS 578T breast 100% | NCI/ADR-RES ovarian 79% | T-47D breast 61.9% | BT-549 breast 80.7% | MDA-MB-435 melanoma 26.2% | SW-620 colon 84.1% | MCF7 breast 91.8% | HCT-116 colon 85.9% | HCC-2998 colon 101% | KM12 colon 88.2%
active: SR leukemia -15.3%

COc1cc2nc(-c3ccc(C(F)(F)F)cc3)cc(OCCCN3CCC(O)CC3)c2cc1OC
active: RPMI-8226 leukemia 9.93% | MDA-MB-435 melanoma -29%
inactive: SR leukemia 10.9% | OVCAR-8 ovarian 44.1% | OVCAR-5 ovarian 42.8% | OVCAR-4 ovarian 59.7% | SK-OV-3 ovarian 65.8% | IGROV1 ovarian 27.2% | OVCAR-3 ovarian 64% | HS 578T breast 64.7% | NCI/ADR-RES ovarian 37.6% | T-47D breast 24.7% | BT-549 breast 26.5% | SW-620 colon 15.9% | MCF7 breast 37.3% | HCT-116 colon 15% | HCC-2998 colon 52.5% | KM12 colon 26.5%

S=c1[nH]cccc1-c1nnc2n1Nc1nc3ccccc3cc1CS2
inactive: SR leukemia 95.7% | RPMI-8226 leukemia 99.2% | OVCAR-8 ovarian 98% | OVCAR-5 ovarian 96% | OVCAR-4 ovarian 101% | SK-OV-3 ovarian 82.1% | IGROV1 ovarian 90.7% | OVCAR-3 ovarian 105% | HS 578T breast 96.4% | NCI/ADR-RES ovarian 98.2% | T-47D breast 95.4% | BT-549 breast 100% | MDA-MB-435 melanoma 106% | SW-620 colon 99.4% | MCF7 breast 103% | HCT-116 colon 94.9% | HCC-2998 colon 98.5% | KM12 colon 109%

CC(C)Sc1nc(NN)c(C#N)c(-c2ccccc2)n1
inactive: SR leukemia 109% | RPMI-8226 leukemia 100% | OVCAR-8 ovarian 96.6% | OVCAR-5 ovarian 92.8% | OVCAR-4 ovarian 94.5% | SK-OV-3 ovarian 108% | IGROV1 ovarian 86.3% | OVCAR-3 ovarian 100% | HS 578T breast 93.6% | NCI/ADR-RES ovarian 99.8% | T-47D breast 90.4% | BT-549 breast 79.3% | MDA-MB-435 melanoma 103% | SW-620 colon 94.9% | MCF7 breast 90.9% | HCT-116 colon 87.9% | HCC-2998 colon 100% | KM12 colon 101%

N#C/C(=C\c1ccc(Br)cc1)n1nnc2cccc(F)c21
inactive: SR leukemia 10.1% | OVCAR-5 ovarian 10.5% | OVCAR-4 ovarian 17.5% | SK-OV-3 ovarian 78.3% | T-47D breast 21.7% | BT-549 breast 17.6% | MCF7 breast 12.6% | HCC-2998 colon 19.2%
active: RPMI-8226 leukemia -19.6% | OVCAR-8 ovarian 8.42% | IGROV1 ovarian 4.13% | OVCAR-3 ovarian -31.5% | HS 578T breast -11.1% | NCI/ADR-RES ovarian 3.27% | MDA-MB-435 melanoma -18% | SW-620 colon -48% | HCT-116 colon 2.67% | KM12 colon 7.22%

O=C1Nc2c(ccc(Cl)c2Cl)/C1=C/c1ccc(F)cc1
inactive: SR leukemia 73.9% | RPMI-8226 leukemia 96.5% | OVCAR-8 ovarian 97.9% | OVCAR-5 ovarian 84.4% | OVCAR-4 ovarian 73.8% | SK-OV-3 ovarian 89.7% | IGROV1 ovarian 42.8% | OVCAR-3 ovarian 83.5% | HS 578T breast 73.8% | NCI/ADR-RES ovarian 94% | T-47D breast 71.2% | BT-549 breast 99.8% | MDA-MB-435 melanoma 99.1% | SW-620 colon 96.4% | MCF7 breast 37.7% | HCT-116 colon 84.4% | HCC-2998 colon 58.1% | KM12 colon 85.2%

COc1ccc(NC(=O)c2sc3nc(C)c(C(O)c4ccc(OC)cc4)cc3c2N)cc1 (stereo unspecified)
inactive: RPMI-8226 leukemia 39.8% | OVCAR-8 ovarian 20.4% | OVCAR-5 ovarian 50.6% | OVCAR-4 ovarian 50.4% | SK-OV-3 ovarian 38.5% | IGROV1 ovarian 29.1% | OVCAR-3 ovarian 16.7% | HS 578T breast 20.1% | NCI/ADR-RES ovarian 16.1% | T-47D breast 56.8% | BT-549 breast 28.8% | SW-620 colon 33.8% | MCF7 breast 13.7% | HCT-116 colon 15.3% | HCC-2998 colon 20.4% | KM12 colon 20.7%
active: SR leukemia 4.21% | MDA-MB-435 melanoma -2.11%

Cc1ccc(-c2csc(/N=C3\C(=O)Nc4ccccc43)n2)cc1
inactive: OVCAR-8 ovarian 16.3% | OVCAR-5 ovarian 60.8% | OVCAR-4 ovarian 36% | SK-OV-3 ovarian 32.4% | IGROV1 ovarian 25.3% | HS 578T breast 31.2% | NCI/ADR-RES ovarian 81% | T-47D breast 20% | BT-549 breast 23.6% | MDA-MB-435 melanoma 12.9% | SW-620 colon 19.4% | KM12 colon 15.2%
active: SR leukemia -30.2% | RPMI-8226 leukemia -20.2% | OVCAR-3 ovarian -10.7% | MCF7 breast 6.92% | HCT-116 colon 4.56% | HCC-2998 colon 6.25%

COc1cc(C2CC(c3cccc(Nc4ccncc4)c3)=NN2c2ccccc2)cc(OC)c1OC (stereo unspecified)
active: SR leukemia 2.93% | RPMI-8226 leukemia 7.32% | MDA-MB-435 melanoma -72.9% | SW-620 colon -25.9% | KM12 colon 7.46%
inactive: OVCAR-8 ovarian 66.6% | OVCAR-5 ovarian 89.3% | OVCAR-4 ovarian 41.2% | SK-OV-3 ovarian 74% | IGROV1 ovarian 55% | OVCAR-3 ovarian 56.2% | HS 578T breast 64.2% | NCI/ADR-RES ovarian 66.3% | T-47D breast 82.3% | BT-549 breast 59.4% | MCF7 breast 13.7% | HCT-116 colon 32% | HCC-2998 colon 20.2%

C=CCn1c(SCC(=O)Nc2ccc(C(=O)/C=C/c3cc(OC)c(OC)c(OC)c3)cc2)nnc1-c1cc(-c2ccc(S(C)(=O)=O)cc2)nc2ccccc12
inactive: SR leukemia 13.9% | OVCAR-8 ovarian 68.6% | OVCAR-5 ovarian 112% | OVCAR-4 ovarian 94.5% | SK-OV-3 ovarian 127% | IGROV1 ovarian 72.8% | OVCAR-3 ovarian 85.9% | HS 578T breast 95.3% | NCI/ADR-RES ovarian 91.3% | T-47D breast 85.6% | BT-549 breast 79.4% | MDA-MB-435 melanoma 88.6% | SW-620 colon 77% | MCF7 breast 50.6% | HCT-116 colon 27.4% | HCC-2998 colon 111% | KM12 colon 75.2%
active: RPMI-8226 leukemia -5.82%

COc1ccc(NS(=O)(=O)c2ccc(C)cc2)c([N+](=O)[O-])c1
inactive: SR leukemia 100% | RPMI-8226 leukemia 96.7% | OVCAR-8 ovarian 104% | OVCAR-5 ovarian 106% | OVCAR-4 ovarian 115% | SK-OV-3 ovarian 105% | IGROV1 ovarian 102% | OVCAR-3 ovarian 106% | HS 578T breast 95.7% | NCI/ADR-RES ovarian 95.9% | T-47D breast 93.5% | BT-549 breast 104% | MDA-MB-435 melanoma 111% | SW-620 colon 103% | MCF7 breast 99.7% | HCT-116 colon 106% | HCC-2998 colon 99.6% | KM12 colon 104%

COc1ccc2c(c1)c(CC(=O)NCCOCCOCC(=O)Nc1ccc(OC)c(C(N)=O)c1O)c(C)n2C(=O)c1ccc(Cl)cc1
inactive: SR leukemia 90.2% | RPMI-8226 leukemia 96.9% | OVCAR-8 ovarian 90.3% | OVCAR-5 ovarian 112% | OVCAR-4 ovarian 93.7% | SK-OV-3 ovarian 109% | IGROV1 ovarian 93.9% | OVCAR-3 ovarian 103% | HS 578T breast 105% | NCI/ADR-RES ovarian 91.6% | T-47D breast 81.3% | BT-549 breast 81.1% | MDA-MB-435 melanoma 104% | SW-620 colon 99.4% | MCF7 breast 94.6% | HCT-116 colon 93.9% | HCC-2998 colon 93.5% | KM12 colon 99.4%

COc1ccc(NC(=O)c2sc3nc(C)c(C(=O)c4ccc(OC)cc4)cc3c2N)cc1
active: SR leukemia 7.62% | MDA-MB-435 melanoma -26.2%
inactive: RPMI-8226 leukemia 41.3% | OVCAR-8 ovarian 62.1% | OVCAR-5 ovarian 72.6% | OVCAR-4 ovarian 61.7% | SK-OV-3 ovarian 42.7% | IGROV1 ovarian 50.2% | OVCAR-3 ovarian 25% | HS 578T breast 40.4% | NCI/ADR-RES ovarian 48.9% | T-47D breast 59.6% | BT-549 breast 49.1% | SW-620 colon 34.9% | MCF7 breast 25.3% | HCT-116 colon 21.8% | HCC-2998 colon 89.4% | KM12 colon 46.9%

CN(C)CCCn1c2c(c3ccc(-c4ccn[nH]4)cc3c1=O)C(=O)c1ccccc1-2
active: SR leukemia -1.12% | RPMI-8226 leukemia -0.979% | MCF7 breast 9.49%
inactive: OVCAR-8 ovarian 23.7% | OVCAR-5 ovarian 59.2% | OVCAR-4 ovarian 77.9% | SK-OV-3 ovarian 23.5% | IGROV1 ovarian 41.2% | OVCAR-3 ovarian 66.9% | HS 578T breast 68.6% | NCI/ADR-RES ovarian 50.3% | T-47D breast 43.2% | BT-549 breast 56.1% | MDA-MB-435 melanoma 78.4% | SW-620 colon 37.1% | HCT-116 colon 28.9% | HCC-2998 colon 53.8% | KM12 colon 18.1%

COc1ccc(-c2nc(SC(C)C)nc(NNC(N)=O)c2C#N)cc1
active: MDA-MB-435 melanoma 3.51%
inactive: SR leukemia 25.8% | RPMI-8226 leukemia 93.9% | OVCAR-8 ovarian 96.9% | OVCAR-5 ovarian 85.6% | OVCAR-4 ovarian 94.6% | SK-OV-3 ovarian 83.8% | IGROV1 ovarian 72.4% | OVCAR-3 ovarian 81% | HS 578T breast 78.9% | NCI/ADR-RES ovarian 70.7% | T-47D breast 84.8% | BT-549 breast 102% | SW-620 colon 50.7% | MCF7 breast 84.3% | HCT-116 colon 102% | HCC-2998 colon 88.9% | KM12 colon 58.6%
